Screening results as filed in PubChem.
IL1B cytotox: toxic to HUVEC cells under IL-1B stimulation; HUVEC cell count loss, Hoechst imaging, IL-1B stimulated; cell count reduction, % at 2 µM; hit rate 0.41% among 94,000; AID 845;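 active means cell count reduction more than 3 SD above the screen-wide mean, cut at about 70% in these data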;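 further: normalized per plate to untreated control cells as the no-loss baseline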
E-sel TNF inh: blocks E-selectin expression induced by TNF alpha | HUVEC TNFa-induced E-selectin immunofluorescence, high content | inhibition, % at 2 µM | hit rate 0.71% among 120,000;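 active means inhibition above the batch mean plus 3 SD, and confirmed as a hit on visual image review, cut at about 43% in these data; inconclusive means passes the inhibition cutoff but fails visual image review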;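 further: 0% = TNF-stimulated DMSO wells and 100% = unstimulated control wells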
IL1B NFkB pot: enhances IL-1B driven NFkB nuclear translocation. hit rate 0.3% among 94,000. AID 819. activation, % at 2 µM. HUVEC IL-1B NFkB p65 nuclear translocation imaging;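 active means activation above 40%, about the mean plus 3 SD, also judged a hit on visual image review; inconclusive means activation above 40% but not a hit on visual review; inactive means activation not above 40% and no visual hit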;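 further: percent activation is computed from the nuclear over cytoplasmic p65 intensity ratio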
VCAM1 TNFa inh: reduces TNF alpha induced VCAM1 expression in HUVEC | HUVEC TNFa-induced VCAM-1 immunofluorescence, high-content imaging | inhibition, % at 2 µM | hit rate 0.48% among 95,000 | AID 802;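 active means inhibition above the batch mean plus 3 SD, with images confirmed as a hit by eye, cut at about 37% in these data; inconclusive means inhibition above that limit but hit not confirmed in images; inactive means inhibition not above that limit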;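 further: 0% = TNF-stimulated DMSO wells and 100% = unstimulated control wells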
IL1B NFkB inh: blocks IL-1B driven NFkB nuclear translocation in HUVEC cells | HUVEC IL-1B NFkB p65 nuclear translocation imaging | hit rate 0.43% among 94,000 | inhibition, % at 2 µM;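 active means inhibition above about 30% together with a positive call from visual inspection of the well image, limit read from the data; inconclusive means inhibition above a set limit but visual check negative; inactive means inhibition not above a set limit, visual check negative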;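 further: nuclear over cytoplasmic p65 intensity ratio measured by imaging; 0% = IL-1B stimulated DMSO wells and 100% = unstimulated DMSO wells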
HUVEC tox TNFa: HUVEC cytotoxicity counter-screen, TNF alpha stimulated. HUVEC TNFalpha-stimulated, Hoechst cell count, imaging. cell count reduction, % at 2 µM. hit rate 0.17% among 93,000. AID 848;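 active means cell count reduction exceeding the screen mean by over 5 SD, scaled to untreated wells per plate, cut at about 78% in these data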;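 further: cells counted after 24 h of TNF alpha exposure following the 1 h pretreatment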
The depositor's hits bear a star; ? = inconclusive; . = not tested or not shown. An excerpt weighted towards active compounds, which were near 1.7% of everything screened.

SMILES	IL1B cytotox	E-sel TNF inh	IL1B NFkB pot	VCAM1 TNFa inh	IL1B NFkB inh	HUVEC tox TNFa
CCOC(=O)c1cc(=O)n(Cc2ccccc2C)c2ccccc12	-21.8	-5.2	17.0	85.7*	-17.0	-45.6
O=C(NCCCN1CCCC1=O)c1cc(=O)c2ccccc2o1	-4.4	-6.1	5.1	7.3	-5.1	-22.8
COc1c(Cl)cc(Cl)cc1C(=O)Nc1ccc(NC(C)=O)cc1	.	63.7*	.	.	.	.
COc1ccc(NC(=O)Cn2nc(C(F)(F)F)c3c2CCCC3)c(OC)c1	-32.1	-20.8	13.2	18.9	-13.2	-2.1
CCN(CC)S(=O)(=O)c1cccc(C(=O)Nc2cccc(C)c2)c1	-23.6	-53.0	10.4	6.0	-10.4	-26.9
CCCNC(=O)C1CCN(S(=O)(=O)c2c(C)noc2/C=C\c2ccc(OC)cc2)CC1	5.1	76.2*	-16.9	-1.0	16.9	2.2
CCN(CC)S(=O)(=O)c1ccc2[nH]c(=O)cc(C(=O)Nc3cccc(C(C)=O)c3)c2c1	.	68.3*	.	.	.	.
CCOC(=O)c1[nH]c(C)c(C(=O)OCC)c1C	41.0	.	-4.6	-8.8	4.6	1.9
COc1cc2[nH]c(=O)n(CCC(=O)NC3CCCC3)c(=O)c2cc1OC	.	-11.3	.	.	.	.
Cc1cc(C)c(OCCCCCNCCO)c(C)c1	-17.0	16.3	41.7*	17.2	-41.7	-7.1
O=C1CC(c2ccccc2)n2nc(NC(=O)C3CCCO3)nc2N1 (stereo unspecified)	2.0	45.2*	12.2	11.0	-12.2	-10.7
CCOC(=O)c1c(NC(=O)COC(=O)c2c(C)noc2C)sc2c1CCC2	3.2	11.1	-9.1	-9.4	9.1	1.4
Cc1ccnc(N(C(=O)c2cccs2)C(=O)c2cccs2)c1	-15.6	12.3	11.3	13.3	-11.3	24.2
CC(NC(=O)COC(=O)Cc1ccsc1)C1CC2CCC1C2 (stereo unspecified)	4.8	-4.4	0.5	88.1*	-0.5	48.7
CCC(C)(C)NC(=O)C(c1ccncc1)N(Cc1ccc(C)cc1)C(=O)c1csnn1 (stereo unspecified)	90.1*	-9.1	12.2	12.6	-12.2	-12.2
Nc1nnc(SCC(=O)NCc2ccc3c(c2)OCO3)s1	0.0	-6.0	-2.6	93.0*	2.6	-25.2
Cn1c(SC2=CS(=O)(=O)c3ccccc32)nc2ccccc21	-2.9	62.3*	-17.9	7.9	17.9	12.4
C=CCN1C(=O)C2C(C(=O)NC3CCCCC3)C3C=CC2(O3)C1C(=O)NC1CCCC1 (stereo unspecified)	89.6*	11.6	-99.5	-20.6	99.5*	0.4
COCCCNC(=O)Cn1nnc(-c2ccc(NC(=O)c3ccccc3F)cc2)n1	-12.7	-39.9	-43.0	6.5	43.0*	-5.4
CC(C)CCNC(=O)c1nnc(Cc2ccc(Cl)cc2)o1	-2.0	69.8*	6.5	-3.0	-6.5	-2.3
O=C(NCCN1CCOCC1)/C(=C\c1ccc(Br)cc1)NC(=O)c1cccs1	.	-0.1	.	.	.	.
CCN1C(=O)CSC1=NC12CC3CC(CC(C3)C1)C2	-6.9	-2.4	-1.2	96.4*	1.2	66.1
COc1ccc(/C=C/C(=O)c2cc(F)ccc2OC(=O)c2ccccc2)cc1OC	52.6	.	-24.0	97.1*	24.0	75.9
O=C(NCCc1nc2ccccc2[nH]1)c1ccc(F)cc1	91.6*	-4.1	13.4	-7.9	-13.4	-4.8
CC(CCc1ccccc1)NC(=O)/C=C/c1ccc(Cl)cc1 (stereo unspecified)	.	65.3*	.	.	.	.
SMILES	IL1B cytotox	E-sel TNF inh	IL1B NFkB pot	VCAM1 TNFa inh	IL1B NFkB inh	HUVEC tox TNFa
Cc1cc(OCC(=O)Nc2nnc(C3CC3)s2)ccc1[N+](=O)[O-]	.	-23.8	.	.	.	.
Nn1c(CN2CCCCC2)nc2ccccc2c1=O	-8.9	50.7*	0.6	13.9	-0.6	0.0
CCCCn1nnnc1NCc1ccc(OC)c(OC)c1	-56.1	-22.8	10.1	15.4	-10.1	2.3
CC(=O)Nc1ccc(C(=O)N/N=C/c2ccc(F)cc2)cc1	.	-6.4	.	.	.	.
COc1ccc(CCNC(=O)c2nnc(Cc3ccc(Cl)cc3)o2)cc1OC	7.1	.	-3.4	15.7	3.4	-15.3
Cc1ccc(N(C(=O)C2CCCC2)C2C=CS(=O)(=O)C2)cc1C (stereo unspecified)	-20.5	-25.8	44.1*	15.0	-44.1	-1.1
CN(Cc1ccccc1)C(=O)c1cc(-c2ccc(Br)cc2)on1	-6.0	99.9*	2.1	.	-2.1	.
CCCCC(CC)C(=O)NCc1ccccc1OC (stereo unspecified)	-9.4	3.4	101.3*	8.1	-101.3	-7.6
O=C(NC(=O)c1cccc(OC(F)(F)C(F)F)c1)OC1CCS(=O)(=O)C1 (stereo unspecified)	.	54.0*	.	.	.	.
CC(C)[C@H](NC(=O)c1ccc(F)cc1)C(=O)NC1=NCCS1	.	-0.8	.	.	.	.
O=C(/C=C/c1ccccc1)N1CCC(Cc2ccccc2)CC1	20.4	91.6*	-7.1	-25.2	-5.7	.
O=C1CC(C(=O)Nc2ccccc2)C2(CCCC2)O1 (stereo unspecified)	4.5	-7.1	24.5	15.6	-24.5	-1.8
O=c1c2ccccc2nnn1CSc1ncnc2ccccc12	-17.5	0.3	17.3	46.3*	-17.3	53.5
Cc1nc(-c2ccccc2)sc1C(=O)CSc1ccc(F)cc1	-20.9	8.2	-36.0	-7.4	36.0*	-2.1
CCCN1C(=O)C2C(C(=O)Nc3cccc(OC)c3)C3C=CC2(O3)C1C(=O)NC1CCCCC1 (stereo unspecified)	24.0	-73.9	7.2	-18.6	-7.3	7.5
OCCSc1nnc(Nc2ccccc2)s1	12.1	.	-3.5	28.8	3.5	78.3*
CCOc1ccc(CCNc2ccc3nnc(-c4ccccc4)n3n2)cc1OCC	.	-10.8	.	.	.	.
Cc1ccc(/C=N/n2c(=O)c(C(C)(C)C)nn3cnnc23)cc1	.	79.8*	.	.	.	.
CCCCn1c2nc3ccccc3nc2c2c(=O)n(-c3ccccc3)cnc21	.	91.9*	.	.	.	.
CS(=O)(=O)N(CC(=O)Nc1cccnc1)c1ccc2c(c1)OCO2	20.8	-1.2	-0.5	-17.0	0.5	10.2
O=c1/c(=C/c2ccco2)sc2n1CN(c1cccc(Br)c1)CN=2	13.8	-2.4	-8.7	11.0	8.7	1.2
Cn1c(CNc2ccccc2O)nc2ccccc21	-8.2	.	4.2	59.1*	-4.2	88.6*
CCOc1ccc(-n2c(SCC(=O)Nc3ccccc3C)n[nH]c2=O)cc1	2.4	-20.0	-12.0	8.8	12.0	-4.0
O=C(Nc1nnc(C2CCCO2)s1)c1cccs1 (stereo unspecified)	70.1*	15.9	-37.0	16.7	37.0*	-1.0
CCCCN1C(=O)c2ccc(C(=O)NCCN3C(=O)S/C(=C\c4cccnc4)C3=O)cc2C1=O	.	16.1	.	.	.	.
Oc1ccc(Nc2nc3ccccc3nc2Nc2ccc(O)cc2)cc1	1.5	46.3	-23.3	93.5*	23.3	.
CCOC(=O)N1CCC(NC(=O)C2CCN(C(=O)N3CC(C)Oc4ccc(C)cc43)CC2)CC1 (stereo unspecified)	20.0	2.8	-50.5	-13.9	50.5*	2.4
O=C(NCCc1csc(-c2cccnc2)n1)c1cccc2ccccc12	78.9*	7.3	-35.0	10.2	35.0*	-38.5
COc1ccc(/C=C/C(=O)c2cc(F)ccc2OC(=O)c2ccc(OC)c(OC)c2)cc1OC	.	24.3	.	.	.	.
